Measurements reported in PubChem BioAssay (NCATS).

assay: High-throughput drug toxicity screening in the BPDCN cell line Cal-1 (AID 1224825); conditions: Cal-1 BPDCN cell viability, qHTS; at 45.8 µM (top of the series) unless noted
How it was run: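 Exponentially growing Cal-1 cells, 500 per well in phenol red-free RPMI with 10% FBS, were exposed to compounds for 48 h at 37 °C, 5% CO2. Viability was read by CellTiter-Glo luminescence and normalised to DMSO (100%) and 9.2 uM bortezomib (0%).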

Row | Structure (SMILES) | viability (% of control)
1 | Cc1cnc(CNC(=O)c2c(=O)c3ccc(N4CCCN(C)CC4)nc3n3c2sc2ccccc23)cn1 | 1.44% [at 23.2 µM]
2 | CCC[C@H](N[C@@H](C)C(=O)N1[C@@H]2CCCC[C@H]2C[C@H]1C(=O)O)C(=O)OCC | 104%
3 | CCn1c(-c2nonc2N)nc2cncc(CNC3CCNCC3)c21 | 56.5%
4 | Cn1c(=O)c(-c2c(Cl)cccc2Cl)cc2cnc(Nc3cccc(C(=O)O)c3)nc21 | 77.7%
5 | O=C1NC(=O)C(c2cnc3ccccn23)=C1c1cn2c3c(cccc13)CN(C(=O)N1CCOCC1)CC2 | 24.4%
6 | Cc1c(-c2cccc3c(CCCOc4cccc5ccccc45)c(C(=O)O)n(Cc4cccnc4)c23)c(COc2ccc(N3CCN([S+](=O)([O-])N(C)C)CC3)cc2)nn1C | 86.1%
7 | O=C(Nc1cccc(C(F)(F)F)c1)Nc1cc(S(=O)(=O)NC2CC2)ccc1-c1ccsc1 | 68.8%
8 | CC(=O)NCCC(=O)N[C@@H](CCC(N)=O)C(=O)N[C@@H](CO)C(=O)N[C@@H](CCC(N)=O)C(=O)N[C@@H](CCC(N)=O)C(=O)N[C@H](C(=O)N[C@@H](Cc1ccccc1)C(=O)N[C@]1(C)CCCCCCC=CCCC[C@@](C)(C(=O)N[C@@H](CCC(N)=O)C(=O)N[C@@H](CC(N)=O)C(N)=O)NC(=O)[C@H](CC(C)C)NC(=O)[C@H](CC(C)C)NC(=O)[C@@H](CCCNC(=N)N)NC(=O)[C@H](Cc2c[nH]c3ccccc23)NC(=O)[C@H](CC(C)C)NC(=O)[C@H](CC(N)=O)NC1=O)[C@H](C)O | 78.7%
9 | C=C1c2cccc(O)c2C(O)=C2C(=O)[C@@]3(O)C(O)=C(C(N)=O)C(=O)[C@@H](N(C)C)[C@@H]3[C@@H](O)[C@H]12 | 94.6%
10 | C[C@@]1(c2cc(-c3cncnc3)c(F)cc2F)CCSC(N)=N1 | 13.1%
11 | Cc1cc(CS(=O)(=O)c2ccccc2)cc(OCc2ccc(CN3CCC[C@H]3CO)cc2)c1 | 76.3%
12 | O=C1Nc2ccc(I)cc2C1=Cc1cc(Br)c(O)c(Br)c1 | 106%
13 | CCc1cccc(CC)c1NC(=O)N1Cc2[nH]nc(NC(=O)c3ccc(N4CCN(C)CC4)cc3)c2C1 | 12.8%
14 | Nc1[nH]nc2nnc(-c3c(-c4ccccc4)nn4ccccc34)cc12 | 6.85%
15 | Cc1nc(NC(=O)N2CCC[C@@H]2C(N)=O)sc1-c1csc(C(C)(C)C)n1 | 55.1%
16 | CCCCc1ccc(NS(=O)(=O)c2ccc(C)c(C(=O)N3CCN(c4cccc(C)c4C)CC3)c2)cc1 | 99.3%
17 | CCNC(=O)c1noc(-c2cc(C(C)C)c(O)cc2O)c1-c1ccc(CN2CCOCC2)cc1 | 7.68%
18 | N#CC1(c2cccc(C(=O)Nc3cc(Oc4ccc5nc(NC(=O)C6CC6)sc5n4)ccc3F)c2Cl)CC1 | 43.3%
19 | CC1C(=O)OC2C(O)C34C5CC(C(C)(C)C)C36C(OC(=O)C6O)OC4(C(=O)O5)C12O (configuration not stated) | 16.8%

Row | Structure (SMILES) | viability (% of control)
20 | CN(C)CCOc1ccc(C(=C(CCCl)c2ccccc2)c2ccccc2)cc1 | 111%
21 | COc1ccc(-c2cc(=O)c3c(O)cc(O[C@@H]4O[C@H](CO[C@@H]5O[C@@H](C)[C@H](O)[C@@H](O)[C@@H]5O)[C@@H](O)[C@H](O)[C@@H]4O)cc3o2)cc1O | 111%
22 | CCCCC(C)(C)[C@H](O)C=C[C@H]1[C@H](O)CC(=O)[C@H]1CC=CCCCC(=O)O | 11.7%
23 | CC1(COc2ccc3c(c2)ncn3-c2ccc3cccc(N4CCC(N)CC4)c3n2)COC1 | 3.06%
24 | O=C(NCCCCN1CCOCC1)c1cc2ccccc2o1 | 109%
25 | CC(=O)O[C@]1(C(C)=O)CC[C@H]2[C@@H]3C=C(Cl)C4=CC(=O)[C@@H]5C[C@H]5[C@]4(C)[C@@H]3CC[C@@]21C | 18%
26 | CCC[C@H](Nc1nc(-c2ccc(NC(=O)NCC)c(OC)c2)ncc1C)c1cccnc1 | 4.63%
27 | COc1cc2nc(-c3cc(F)ccc3O)nc(N[C@@H]3CNC[C@@H]3C(C)(C)O)c2cc1OC | 5.24%
28 | O=C(Nc1cccc2c(=O)cc(-c3nn[nH]n3)oc12)c1ccc(OCCCCc2ccccc2)cc1 | 26.2%
29 | CC[C@H](C=C[C@@H](C)[C@H]1CC[C@H]2[C@@H]3CC=C4C[C@@H](O)CC[C@]4(C)[C@@H]3CC[C@]12C)C(C)C | 108% [at 23.2 µM]
30 | CN1CCC(COc2cnc(-c3cccc(Cn4nc(-c5cccc(C#N)c5)ccc4=O)c3)nc2)CC1 | 5.37%
31 | CC(C)Oc1cc(Nc2nc(N[C@@H](C)c3ccc(F)cn3)ncc2Cl)[nH]n1 | 15.5%
32 | CC[C@]1(O)C[C@H]2CN(CCC3=c4ccccc4=N[C]3[C@@](C(=O)OC)(c3cc4c(cc3OC)N(C)[C@H]3[C@@](O)(C(N)=O)[C@H](O)[C@]5(CC)C=CCN6CC[C@]43[C@@H]65)C2)C1 | 14.9%
33 | CCOC(=O)N1CCN([N+]([O-])=NOc2cc(ON=[N+]([O-])N3CCN(C(=O)OCC)CC3)c([N+](=O)[O-])cc2[N+](=O)[O-])CC1 | 81.2%
34 | CCOC(=O)[C@H](CCc1ccccc1)N[C@@H](C)C(=O)N1CCCC1C(=O)O (some centres not stated) | 76.8%
35 | Cc1ccc(NC(=O)Nc2cc(C(F)(F)F)ccc2F)cc1Nc1ccc2c(c1)NC(=O)C2=Cc1ccc[nH]1 | 2.92%
36 | C=C[C@@H]1CN2CCC1C[C@@H]2C(O)c1ccnc2ccc(OC)cc12 (some centres not stated) | 86%
37 | CN1CCN2c3ncccc3Cc3ccccc3C2C1 (configuration not stated) | 112%
